# DT40 TDP1 CPT – DT40-hTDP1 cell growth loss with CPT; AID 686979; 420,000 compounds, 12% hits; chicken DT40 Tdp1-/-;hTDP1 cells + 20 nM CPT, ATP luminescence, 48 h; Potency, µM (titrated, usually from 46.2 µM), inactives show top-dose activity change, negative = growth inhibition, most hits filed as inhibitors; further: potency means the concentration at half of the fitted maximal effect; nearly all actives have a fitted effect of over 55% in size
#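 Chicken DT40 Tdp1-/- cells complemented with human TDP1, 400 cells/well, exposed to compounds plus 20 nM camptothecin for at least 48 h at 37 C; viability read as ATP content by CellTiter-Glo luminescence.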
# IL1B secr inh – inhibitors of inflammasome signaling (IL-1 beta secretion); THP-1 LPS/ATP IL-1B secretion, AlphaLISA, 16 h; hits give low values; activity change, % at 57.5 µM; 360,000 compounds, 4.7% hits; AID 743279; in the data active means activity change below about -50%; inconclusive means mostly about -30% to -49%
#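 THP-1 cells pretreated 1 hr with compounds (up to 57.5 uM final), then stimulated with LPS (250 ng/mL final) plus ATP (1.25 mM final); secreted IL-1B measured by AlphaLISA after 16 hr, decreased signal indicating inhibition.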
# ALOX12 inh – inhibitors of human 12S-lipoxygenase ALOX12. AID 1671190. Potency, µM (titrated, usually from 108 µM), without a hit: at the top dose activity change, negative = inhibition, most hits filed as inhibitors. P18054. 580,000 compounds, 1.1% hits. purified 12hLO, xylenol orange hydroperoxide absorbance; further: potency means the concentration at half of the fitted maximal effect
# Target sequence (P18054 whole entry, looked up): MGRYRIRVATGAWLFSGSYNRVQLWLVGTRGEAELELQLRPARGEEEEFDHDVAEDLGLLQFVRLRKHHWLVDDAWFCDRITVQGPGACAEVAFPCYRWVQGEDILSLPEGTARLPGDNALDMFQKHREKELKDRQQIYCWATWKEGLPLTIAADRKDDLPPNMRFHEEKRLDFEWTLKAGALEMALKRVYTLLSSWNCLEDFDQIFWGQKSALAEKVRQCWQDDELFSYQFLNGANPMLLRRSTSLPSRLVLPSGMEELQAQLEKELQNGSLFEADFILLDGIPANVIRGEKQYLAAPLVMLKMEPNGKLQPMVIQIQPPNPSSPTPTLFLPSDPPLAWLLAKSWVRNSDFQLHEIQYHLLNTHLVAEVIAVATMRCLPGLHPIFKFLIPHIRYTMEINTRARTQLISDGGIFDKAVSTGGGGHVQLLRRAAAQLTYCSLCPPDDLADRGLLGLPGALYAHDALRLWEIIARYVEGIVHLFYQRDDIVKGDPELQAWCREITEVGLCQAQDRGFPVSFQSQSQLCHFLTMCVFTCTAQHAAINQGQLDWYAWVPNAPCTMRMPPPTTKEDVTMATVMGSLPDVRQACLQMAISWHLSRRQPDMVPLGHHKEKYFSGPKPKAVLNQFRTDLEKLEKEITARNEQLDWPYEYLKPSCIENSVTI
#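 Hydroperoxide product was detected by ferrous iron/xylenol orange as the 573 to 405 nm absorbance ratio. Arachidonic acid at 40 uM (final) was turned over for 30 min at room temperature by 150 nM human 12hLO, pH 7.0 Hepes buffer, after 15 min compound preincubation.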
# HT1080-NT tox – kills 2HG-producing HT-1080-NT fibrosarcoma cells. HT-1080-NT fibrosarcoma viability, CellTiter-Glo ATP luminescence, 48 h. AID 686970. 360,000 compounds, 1.6% hits. Potency, µM (top dose mostly 46.1 µM), for the others: top-dose activity, negative = less viability, usual class: cytotoxic;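 further: NT is the 2HG producing partner of a matched IDH1 knockdown line; potency means the concentration at half of the fitted maximal effect; 0% = DMSO-treated cells and -100% = media-only wells without cells; nearly all actives have a fitted effect of over 55% in size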
#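 Compounds were tested in concentration-response format on HT-1080-NT cells for 48 hours at 37 degrees C. Cell viability came from CellTiter-Glo luminescence; curves were classified by r2, response magnitude and activity.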
# HT1080 IDH1KD tx – toxicity to HT-1080 IDH1 knockdown cells (counter line) | HT-1080 IDH1 knockdown viability, ATP luminescence, 48 h | AID 686971 | 360,000 compounds, 2% hits | Potency, µM (series often up to 46.1 µM), for inactives: at the highest dose activity, negative = toxicity, most hits filed as cytotoxic;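 further: potency means the concentration at half of the fitted maximal effect; 0% = DMSO wells and -100% = cell-free medium wells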
#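 IDH1KD HT-1080 cells, 750/well, RPMI + 5% FBS; compound pinned after 2 h settling; 48 h, 37 °C; CellTiter-Glo luminescence; % activity normalised to DMSO and no-cell wells; curves fitted, classed by r2 and efficacy.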
# TDP1 cell noCPT – qHTS for Inhibitors of human tyrosyl-DNA phosphodiesterase 1 (TDP1): qHTS in cells in absence of CPT; DT40 Tdp1-/- hTDP1 cells, no CPT, ATP luminescence, 48 h; Potency, µM (doses to about 46.2 µM), for inactives: at the highest dose activity change, negative = growth inhibition, hits mostly inhibitors; 420,000 compounds, 15% hits; AID 686978, 2013; further: potency means the concentration at half of the fitted maximal effect; nearly all actives have a fitted effect of over 55% in size
#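 Luminescent ATP content (CellTiter-Glo) served as the growth readout. Knockout chicken DT40 cells expressing human TDP1 were exposed to compounds without camptothecin for a minimum 48 hr at 37 °C.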
# Active calls of the source: *; i = inactive; ? = inconclusive; / = no result shown; [ ] = another dose, or the depositor's remark. The entries come from a sample that favours hits as a whole. Unless noted, the call rests on the fitted dose curve; in most records, active means well fitted curve in the direction sought with a large enough effect; inconclusive means small, poorly fitted or top-dose-only effect, or another doubt; inactive means no such curve, though single readings can be large; an effect the other way counts as inactive or inconclusive. Unless noted, on the % scale 0 is the no-effect control and ±100 the full control effect.
SMILES,DT40 TDP1 CPT,IL1B secr inh,ALOX12 inh,HT1080-NT tox,HT1080 IDH1KD tx,TDP1 cell noCPT
Cc1cc(C(=O)Nc2ccc3c(c2)CCC3)ccc1[N+](=O)[O-],4.2%,-69.1*,1.0%,-4.3%,5.5%,?
CC(C)(C)[C@H]1COC(=O)[C@H](NC(=O)OCC2c3ccccc3-c3ccccc32)C/C=C\C[C@@H](CC(=O)N[C@H](CO)Cc2ccccc2)C(=O)N1,7.31µM*,7.8,-13.0%,-20.6%,0.9%,8.2µM*
C=CCNC(=S)NNC(=O)C1CC1,/,/,1.1%,/,/,/
COc1ccc(OC)c(-c2cc(-c3ccccc3)nc3c(C)noc23)c1,/,/,-2.0%[176 µM],/,/,/
CC1=C(C(=O)N2CCN(c3ccccc3)CC2)C2(CCCCC2)OC1=O,-24.5%,/,0.0%,/,/,-27.4%
O=C(c1ccccc1)N1CC2(CCCN2CC2CC2)Cc2ccccc21 (centres undefined),/,/,-0.3%[6.33 µM],/,/,/
CN1C(=O)c2ccccc2Sc2ccc(NC(=O)Cc3c(F)cccc3Cl)cc21,13µM*,/,?,/,/,7.31µM*
Cn1c(SCc2nc3ccccc3o2)nnc1-c1ccc(Cl)cc1,/,/,-1.7%,/,/,/
Cc1ccc(-c2nn(-c3ccccc3)cc2/C=N/NS(=O)(=O)c2ccccc2)cc1,29.1µM*,-21.1,-8.1%,?,?,?
c1cncc(-c2cncnc2NCc2cccs2)c1,9.1%,/,7.94µM*,/,/,-9.5%
Cn1c(=O)c2c(nc(NCCc3ccc(F)cc3)n2Cc2ccccc2Cl)n(C)c1=O,/,/,6.9%,/,/,/
N#CC1=C(Nc2ccccc2)SC=C(c2ccc(Cl)c(Cl)c2)N=C1N1CCOCC1,13µM*,-80.2*,0.0%,-19.0%,-12.4%,?
COc1ccc(CN(C)C(=O)c2cc(-c3ccccc3)nc3ccc(C)cc23)c(OC)c1,5.8µM*,?,10.9%,?,?,5.8µM*
Cc1ccc(-c2nn3c(N4CCCCC4)cc(C)nc3c2C)cc1,/,/,-3.2%,/,/,/
O=C1N(CC2CCC2)CCCC12CCN(Cc1ccc(-c3ccn[nH]3)s1)C2 (centres undefined),/,/,9.2%,/,/,/
COc1ccc(-c2nc3c(C#N)c[nH]n3c2NC2CCCCC2)cc1,16.4µM*,/,3.3%,/,/,16.4µM*
COc1cc(C(=O)NC2CCCC2)c(Br)c(OC)c1OC,-20.4%,8.0,-1.2%,1.7%,15.4%,15.1%
CC1=C[C@@H](CNS(=O)(=O)c2ccccc2)[C@H](C(C)C)C[C@H]1CC(=O)NCc1ccc(C#N)cc1,/,/,35.5µM*,/,/,/
CC(=O)N(C)Cc1ccccc1C(F)(F)F,/,/,90.8%[176 µM],/,/,/
NS(=O)(=O)c1ccc(-c2ccc(/C=N/Nc3ccc(S(=O)(=O)Nc4ccccc4)cc3[N+](=O)[O-])o2)cc1,/,/,-24.8%,/,/,/
Cc1[nH]c2ccc(C(=O)OCCN(C)C)cc2c1C,-3.7%,-2.6,184.5%,9.6%,-2.6%[9.24 µM],-21.8%
O=C(/C=C/c1ccc(F)cc1)NC(=S)NNC(=O)c1cnccn1,3.66µM*,78.0,0.0%,-14.1%,-19.4%,3.26µM*
CCOC(=O)N1CCN(Cc2nc3cc(NC(=O)c4cccs4)ccc3n2C)CC1,?,i,15.4%,-24.5%,-10.1%,-28.4%
Cc1ccc(OCc2cc(C(=O)NCCc3cccnc3)no2)cc1C,?,10.2,19.9%,?,?,?
COc1ccc(OC)c(/C=N\Nc2nccs2)c1,?,5.0,114.5%,-25.9%,-19.2%,?
SMILES,DT40 TDP1 CPT,IL1B secr inh,ALOX12 inh,HT1080-NT tox,HT1080 IDH1KD tx,TDP1 cell noCPT
O=C(c1cc(C(F)(F)F)cc(C(F)(F)F)c1)N1CCC2(CC1)CCN(c1ccncc1)CC2,25.9µM*,/,-2.3%[57.4 µM],/,/,18.4µM*
Cc1cc(C(=O)NC(=S)Nc2cccc(NC(=O)C(C)C)c2)ccc1[N+](=O)[O-],-16.9%,-15.2,?,-4.8%,-2.7%,?
CC(=O)N1CCCc2cc(S(=O)(=O)N3CCCC(C(=O)NCc4ccc(C)cc4)C3)ccc21 (centres undefined),18.4µM*,82.1,-6.1%,-1.0%,-11.9%,23.1µM*
CCn1c2ccccc2c2cc(NC(=O)c3ccc(C)c([N+](=O)[O-])c3)ccc21,5.8µM*,-25.6,-10.7%,5.5%,14.9%,3.26µM*
Cc1ccc(C(=O)N[C@H](C(=O)OCc2nnc(-c3ccccc3)o2)C(C)C)cc1,-32.5%,18.5,27.1%,-4.9%,-4.5%,-19.2%
CCCC1=C(C(=O)OCC)C(c2cc(Cl)cc(OC)c2OCC(=O)OCC)NC(=O)N1 (centres undefined),?,6.3,-1.8%,-5.5%,-0.8%,23.1µM*
C[C@H](c1ccccc1)N1C[C@H](COCc2ccccc2)Oc2cc(N3CC[C@H](N(C)C)C3)ccc2S1(=O)=O,?,-21.9,?,23.1µM*,14.6µM*,?
CC(C)CNc1nc2c(c(=O)n(C)c(=O)n2C)n1Cc1ccc(F)cc1,/,/,19.3%,/,/,/
COc1ccc(Cn2ccc3nc(C)c(C(=O)NCc4ccc(C)cc4)cc3c2=O)cc1,25.9µM*,/,11.6%,/,/,?
NC(=O)Nc1cc(Cl)ccc1Cl,2.3%,14.0,?,12.8%,7.8%,-0.1%
COc1ccc(-c2nnc(SCC(=O)c3[nH]c(C)c(C(C)=O)c3C)o2)cc1,13µM*,49.2,0.0%,-7.5%,-11.0%,18.4µM*
CCOC(CNC(=O)c1ccc(CNS(=O)(=O)c2ccc(F)cc2)cc1)OCC,/,/,6.9%,/,/,/
NCCCCCCNS(=O)(=O)c1cccc2ccccc12,15.8µM*,/,233.8%,/,/,14.1µM*
CCOC(=O)N1CCN(S(=O)(=O)c2ccc(C(=O)NNc3nc4ccc(Cl)cc4s3)cc2)CC1,20.6µM*,110.4,/,?,?,20.6µM*
Cc1ccc(C)c(-n2ccnc2SC2CCCCC2=O)c1 (centres undefined),/,/,-7.4%,/,/,/
COc1ccc(Nc2nc(Nc3ccc(OC)cc3OC)nc(N3CCOCC3)n2)c(OC)c1,14.6µM*,/,-17.8%,/,/,13µM*
CCN(CC(=O)Nc1cccc(OC)c1)CC(=O)Nc1ccccc1C,1.3%,4.6,0.0%,-6.7%,-1.2%,-22.9%
CCOC(=O)c1c(C)[nH]c(C)c1S(=O)(=O)N1CCCC(C(=O)N2CCN(c3cccc(Cl)c3)CC2)C1 (centres undefined),20.6µM*,/,-25.5%,/,/,20.6µM*
O=C(NCc1ccccc1C(F)(F)F)c1n[nH]c2c1CCCC2,/,/,59.9%,/,/,/
